Experimental data published in PubChem BioAssay (NCI).
About 83,000 compounds went through this panel and 20% of them were active in at least one assay; those are over-represented in the sample as a whole.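 Cell lines were cultured in 96-well plates, exposed to a single compound concentration, and assessed for percent growth 48 hours later.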 Active and inactive are the calls of the source. The calls were made as follows: active = growth percent below 10; inactive = the rest.

Key:
Experiment in all cases: NCI-60 one-dose screen, 48 h (100 = growth as untreated, 0 = no growth, -100 = all killed)
Settings in all cases: 10 µM unless noted
NCI-H23 lung = system: NCI-H23 lung
NCI-H226 lung = system: NCI-H226 lung
NCI-H322M lung = system: NCI-H322M lung
HOP-62 NSCLC = system: HOP-62 NSCLC
NCI-H460 lung = system: NCI-H460 lung
HOP-92 NSCLC = system: HOP-92 NSCLC
NCI-H522 lung = system: NCI-H522 lung
A549/ATCC NSCLC = system: A549/ATCC NSCLC
786-0 renal = system: 786-0 renal
COLO 205 colon = system: COLO 205 colon

SMILES	growth (NCI-H23 lung)	growth (NCI-H226 lung)	growth (NCI-H322M lung)	growth (HOP-62 NSCLC)	growth (NCI-H460 lung)	growth (HOP-92 NSCLC)	growth (NCI-H522 lung)	growth (A549/ATCC NSCLC)	growth (786-0 renal)	growth (COLO 205 colon)
Nc1nccc2c1ccn2-c1ccc(NC(=O)c2ccc(N3CCOCC3)c(C(F)(F)F)c2)cc1	33% (inactive)	63.1% (inactive)	38.9% (inactive)	-43% (active)	1.76% (active)	-25% (active)	23.1% (inactive)	11.9% (inactive)	-45.5% (active)	-54.7% (active)
Oc1ccc(Cl)cc1Sc1cc(Cl)ccc1O	93.3% (inactive)	88.4% (inactive)	115% (inactive)	98.4% (inactive)	107% (inactive)	63.6% (inactive)	81.6% (inactive)	95.5% (inactive)	110% (inactive)	105% (inactive)
Cc1ccc(NC(=O)CN2CCOCC2)cc1Cl	101% (inactive)	92.8% (inactive)	93.4% (inactive)	91% (inactive)	100% (inactive)	80.8% (inactive)	76.5% (inactive)	95.3% (inactive)	95% (inactive)	102% (inactive)
Nc1nc(-c2cc3c(cc2Cl)NC(=O)/C3=C/c2ccccc2)cs1	56.5% (inactive)	71.8% (inactive)	70.1% (inactive)	78.6% (inactive)	56.8% (inactive)	81.2% (inactive)	27.5% (inactive)	61.5% (inactive)	83.9% (inactive)	81.3% (inactive)
COc1ccc(Cn2cc(COc3ccc4c5ccnc(C)c5n(CCCc5ccccc5)c4c3)nn2)cc1	85.6% (inactive)	99.4% (inactive)	79.5% (inactive)	90.7% (inactive)	62.6% (inactive)	83.3% (inactive)	64.4% (inactive)	75.3% (inactive)	80.4% (inactive)	69.2% (inactive)
COc1ccc(-c2cc(-c3nnc(SC/C(=N\O)c4ccccc4)n3-c3ccccc3)c3ccccc3n2)cc1	94.6% (inactive)	96.2% (inactive)	101% (inactive)	91.1% (inactive)	104% (inactive)	94.8% (inactive)	87.2% (inactive)	96.8% (inactive)	113% (inactive)	91.1% (inactive)
COc1cccc(-c2nc3sccn3c2-c2ccnc(NCCNC(=O)Nc3cccc(C(F)(F)F)c3)n2)c1	83.8% (inactive)	94.9% (inactive)	81.3% (inactive)	98.9% (inactive)	45.1% (inactive)	92.4% (inactive)	47.7% (inactive)	44.4% (inactive)	65.6% (inactive)	57.6% (inactive)
Cc1cc(O[C@@H]2O[C@@H](C)[C@H](O)[C@@H](O)[C@H]2O)c2c3c(c(O[C@@H]4O[C@@H](C)[C@H](O)[C@@H](O)[C@H]4O)cc2c1)C(=O)c1c(O)cccc1C3=O	95.4% (inactive)	52.1% (inactive)	95.4% (inactive)	77.4% (inactive)	84.8% (inactive)	76.1% (inactive)	64.8% (inactive)	76.8% (inactive)	24.4% (inactive)	94.5% (inactive)
CCCCCCCC(=O)SCC/C=C/[C@@H]1CC(=O)NCc2nc(cs2)C2=N[C@@](C)(CS2)C(=O)N[C@@H](C(C)C)C(=O)N1	16.5% (inactive)	3.64% (active)	1.39% (active)	12.1% (inactive)	9.84% (active)	-10.5% (active)	-27.4% (active)	0.822% (active)	17.2% (inactive)	-71.8% (active)
COc1cc(Cn2cc3c(c2)-c2onc(CO)c2CC3)cc(OC)c1OC	92.7% (inactive)	81.5% (inactive)	85.1% (inactive)	85.7% (inactive)	93.6% (inactive)	67% (inactive)	87.7% (inactive)	99.8% (inactive)	90.9% (inactive)	107% (inactive)
CC(=O)N[C@@H](CNC(=O)c1cc(NC(=O)c2cc(NC(=O)c3cc(NC(=O)c4nccn4C)cn3C)cn2C)cn1C)CC(=O)Nc1cn(C)c(C(=O)Nc2cc(C(=O)Nc3cc(C(=O)Nc4cc(C(=O)NCCCN(C)CCCNC(=O)c5cccc(C(=O)O)c5)n(C)c4)n(C)c3)n(C)c2)n1	89.9% (inactive)	58.4% (inactive)	57% (inactive)	91.6% (inactive)	10.6% (inactive)	106% (inactive)	39% (inactive)	-10.7% (active)	82.7% (inactive)	45.1% (inactive)
COc1ccc(/C(Cl)=N/N=C(\Cl)c2cc(OC)c(OC)c(OC)c2)cc1OC(C)=O	99.2% (inactive)	95.3% (inactive)	95.1% (inactive)	87.5% (inactive)	97.4% (inactive)	77.3% (inactive)	50.2% (inactive)	86.5% (inactive)	102% (inactive)	98.9% (inactive)
Cc1ccccc1C[P+](c1ccccc1)(c1ccccc1)c1ccccc1	11.6% (inactive)	32.9% (inactive)	57.7% (inactive)	32.4% (inactive)	21% (inactive)	-7.58% (active)	0.342% (active)	29.9% (inactive)	40.7% (inactive)	9.84% (active)
O=C(c1ccccc1)[C@H]1[C@@H]2CCCN2[C@]2(C(=O)Nc3ccc(F)cc32)[C@]12C(=O)Nc1ccccc12	93.3% (inactive)	79.3% (inactive)	97% (inactive)	86.8% (inactive)	93.6% (inactive)	54.9% (inactive)	73.5% (inactive)	75.2% (inactive)	87.7% (inactive)	93.8% (inactive)
O=C(Nc1ccc(-n2cc(-c3ccncc3)c(-c3ccc(O)c(Cl)c3)n2)cc1)c1ccc(Cl)c(C(F)(F)F)c1	29.9% (inactive)	79.6% (inactive)	54.6% (inactive)	33.6% (inactive)	8.06% (active)	-3.55% (active)	24.3% (inactive)	28.4% (inactive)	-30.9% (active)	57.8% (inactive)
ClC1c2ccccc2CCc2ccccc21	89.2% (inactive)	96.7% (inactive)	94.1% (inactive)	90% (inactive)	114% (inactive)	82.7% (inactive)	76.6% (inactive)	93.4% (inactive)	93.5% (inactive)	96.5% (inactive)
CCOC(=O)c1cnc2c(OC)ccc(OC)c2c1Cl	110% (inactive)	113% (inactive)	120% (inactive)	101% (inactive)	108% (inactive)	98.5% (inactive)	120% (inactive)	97.3% (inactive)	117% (inactive)	117% (inactive)
COc1cc(NS(C)(=O)=O)ccc1Cc1c2ccccc2nc2ccccc12	11.2% (inactive)	-17.5% (active)	75.2% (inactive)	-13.9% (active)	-1.15% (active)	21.2% (inactive)	43.2% (inactive)	-11.8% (active)	-10.6% (active)	29.8% (inactive)
CC(=O)c1cc2c(N)c(C(=O)Nc3cccc(Cl)c3)sc2nc1C	91% (inactive)	87.3% (inactive)	77.7% (inactive)	90.4% (inactive)	45.7% (inactive)	58.3% (inactive)	72.9% (inactive)	39.3% (inactive)	89.1% (inactive)	40.7% (inactive)
O=C(NCCNc1nccc(-c2c(-c3cccc(O)c3)nc3sccn23)n1)c1cccc(C(F)(F)F)c1	81% (inactive)	88.5% (inactive)	103% (inactive)	114% (inactive)	85.7% (inactive)	83.8% (inactive)	48.5% (inactive)	71.3% (inactive)	89.3% (inactive)	71.1% (inactive)
CC1OC(n2c3ccccc3c3c4c(c5c6ccccc6[nH]c5c32)C(=O)N(CCN[C@@H]2CCC[C@H]2N)C4=O)CC(O)C1O (stereo not given in full)	13.2% (inactive)	17.4% (inactive)	25.4% (inactive)	5.12% (active)	-62% (active)	72% (inactive)	-9.89% (active)	14.1% (inactive)	32.2% (inactive)	1.5% (active)
CNC(=O)NN	98.2% (inactive)	103% (inactive)	103% (inactive)	94.7% (inactive)	105% (inactive)	82.5% (inactive)	104% (inactive)	98.9% (inactive)	107% (inactive)	94.5% (inactive)
O=C1CCC(c2c(O)cc(O)c3c(=O)c(O)c(-c4ccc(O)c(O)c4)oc23)N1 (stereo not given)	94.7% (inactive)	104% (inactive)	92.8% (inactive)	84.3% (inactive)	105% (inactive)	91.9% (inactive)	70.9% (inactive)	81.1% (inactive)	99.6% (inactive)	112% (inactive)
O=C(Cn1c2ccccc2c2ccncc21)N/N=C\c1ccc2ccccc2c1	55% (inactive)	31.9% (inactive)	39.1% (inactive)	19.8% (inactive)	5.42% (active)	-7.39% (active)	38% (inactive)	-10.1% (active)	-3.98% (active)	31.6% (inactive)
O=C(COc1ccc(Cl)cc1)N1CCN(Cc2ccc3c(c2)OCO3)CC1	89.8% (inactive)	101% (inactive)	105% (inactive)	101% (inactive)	107% (inactive)	81.1% (inactive)	93.8% (inactive)	96.3% (inactive)	101% (inactive)	96.1% (inactive)
CCCCC(=O)Nc1nc2ccc(SCCC)cc2s1	68.5% (inactive)	49.7% (inactive)	82.4% (inactive)	51.8% (inactive)	32% (inactive)	20.8% (inactive)	28.8% (inactive)	35.8% (inactive)	65% (inactive)	51.6% (inactive)
CC/C(=C(\CC)c1ccc(OCCN(CC)CC)cc1)c1ccc(OCCN(CC)CC)cc1	40.7% (inactive)	62.7% (inactive)	60.7% (inactive)	36.9% (inactive)	31.8% (inactive)	-10.2% (active)	16.2% (inactive)	37.1% (inactive)	22% (inactive)	4.87% (active)
